According to PubChem BioAssay AID1508602 (The Scripps Research Institute Molecular Screening Center, 2020):
The whole screen tested about 650,000 compounds, of which about 6,800 (1%) were called active. Rule as the data show it: active = activation above about 4.9%; inactive = the rest. What follows is part of a selection rich in actives, with near analogues and random picks from the rest.

What follows are molecules tested against G-protein coupled receptor 151 (Homo sapiens) (UniProt Q8TDV0) (assay: activates the human receptor GPR151, primary screen, cell-based, PathHunter beta-arrestin, luminescence (AID 1508602;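 also: 0% = median of compound wells and 100% = cells with positive control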)). Settings: PathHunter beta-arrestin GPR151 cells, at 11.2 µM, hits give high values.
Sequence of G-protein coupled receptor 151 (Homo sapiens) (Q8TDV0 whole entry, looked up): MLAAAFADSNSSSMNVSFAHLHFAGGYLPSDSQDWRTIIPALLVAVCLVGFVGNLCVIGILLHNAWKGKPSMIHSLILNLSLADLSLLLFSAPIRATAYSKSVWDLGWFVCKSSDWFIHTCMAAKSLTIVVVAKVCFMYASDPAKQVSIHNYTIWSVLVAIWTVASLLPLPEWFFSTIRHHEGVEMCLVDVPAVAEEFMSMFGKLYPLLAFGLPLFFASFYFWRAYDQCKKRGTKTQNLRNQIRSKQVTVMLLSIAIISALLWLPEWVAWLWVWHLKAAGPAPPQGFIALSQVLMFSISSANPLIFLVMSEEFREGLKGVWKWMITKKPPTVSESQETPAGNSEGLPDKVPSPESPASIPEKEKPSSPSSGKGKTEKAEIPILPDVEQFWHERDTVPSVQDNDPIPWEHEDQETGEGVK

SMILES	activation
CC1=C(C(=O)OCCOc2ccccc2)C(c2ccccc2F)NC(=O)N1 (stereo unspecified)	-1.1% (inactive)
CC/C(Cc1ccccc1)=N\NC(=O)c1ccccc1	-1.22% (inactive)
COc1ccc(C(=O)c2snc(Nc3ccccc3)c2N)cc1	0.834% (inactive)
O=C1NC(=O)N(c2cccc(Br)c2)C(=O)/C1=C/c1cccc([N+](=O)[O-])c1	1.88% (inactive)
CNC(=O)C(=O)NCCc1ccccc1	2.61% (inactive)
CCCCOC(=O)C1=C(C)NC2=C(C(=O)CCC2)C1c1cccc([N+](=O)[O-])c1 (stereo unspecified)	6.33% (active)
CC(=O)Nc1nc2c(s1)-c1cccc3cccc-2c13	-0.686% (inactive)
Cc1cc(Oc2ncnc(N)c2[N+](=O)[O-])cc(C(C)C)c1	1.22% (inactive)
CC(/C=N\NC(=O)CSc1nc(C)cc(C)n1)=C\c1ccccc1	9.38% (active)
CCCc1cc(=O)[nH]c2nnc(SCC(=O)Nc3cc(OC)ccc3OC)n12	-0.547% (inactive)
Cc1cc(NC(=O)CSc2nnc3c(n2)[nH]c2ccc(S(=O)(=O)N4CCOCC4)cc23)no1	-0.982% (inactive)
O=C(CCCCn1c(=O)[nH]c2ccccc2c1=O)N1CCN(c2cccc(Cl)c2)CC1	-0.11% (inactive)
CCCCN(C)CCCN(Cc1ccco1)C(=S)Nc1ccc(Cl)c(C)c1	-0.264% (inactive)
COc1ccc(NC(=O)CN(c2cc(OC)ccc2OC)S(C)(=O)=O)c(OC)c1	0.777% (inactive)
Cc1cc(C)cc(NC(=O)NC2CCN(CC(=O)Nc3cccc(Cl)c3C)CC2)c1	0.14% (inactive)
Cc1cc(S(=O)(=O)n2cc(-c3cccc(F)c3)c(N)n2)ccc1F	0.532% (inactive)
O=C(c1ccccc1)N1CCCCC(Sc2ncnc3sc4c(c23)CCCC4)C1=O (stereo unspecified)	5.26% (active)
O=C(Cc1ccccc1)NCc1nnc2n1CCN(Cc1ccc(F)cc1)CC2	-0.584% (inactive)
Cc1ccc(-c2nnc(NCc3ccccc3)c3ccccc23)cc1S(=O)(=O)N1CCOCC1	-0.185% (inactive)
COc1ccccc1N(CC(=O)Nc1ccc(F)c(Cl)c1)S(=O)(=O)c1ccccc1	2.46% (inactive)
CC(=O)Nc1cccc(-c2cnc3[nH]c(=O)n([C@@H](C)c4ccccc4)c3n2)c1	0.0611% (inactive)
COCCn1cc(C(=O)N2CCCCCC2)c2c3ccccc3n(C)c2c1=O	0.412% (inactive)
CCOc1ccccc1NC(=O)CCc1nc(-c2ccc(OC)c(OC)c2)no1	-1.02% (inactive)

SMILES	activation
Cc1ccccc1Cn1cc(SCC(=O)N2CCCC2)c2ccccc21	-1.67% (inactive)
Cc1[nH]nc(Nc2cccc(C(F)(F)F)c2)c1[N+](=O)[O-]	0.158% (inactive)
Cc1ccc(C(C)(C)C)c(OCCN2CCNCC2)c1	0.932% (inactive)
CC(=O)N(CC(O)CO)c1c(I)c(C(=O)NCC(O)CO)c(I)c(C(=O)NCC(O)CO)c1I (stereo unspecified)	0.874% (inactive)
Cc1ccc(-c2cnn3ccc(NCc4cccnc4)nc23)cc1C	-1.12% (inactive)
COc1cc(-c2coc3cc(O[C@@H]4O[C@H](CO)[C@@H](O)[C@H](O)[C@H]4O)c(OC)c(O)c3c2=O)cc(O)c1OC	8.99% (active)
CCN(CC)c1nc(Nc2cc(OC)c(OC)c(OC)c2)nc(N2CCOCC2)n1	5.49% (active)
COc1ccc(C(=O)C2CCCN(S(=O)(=O)c3cccc(C)c3)C2)c(C)c1 (stereo unspecified)	5.47% (active)
Cc1c(CN2CCCC(N3CCC(CO)CC3)C2)c(=O)n(-c2ccccc2)n1C (stereo unspecified)	-1.54% (inactive)
Cc1ccc(N2C(=O)CC(N3CCN(Cc4ccc(Cl)cc4)CC3)C2=O)cc1Cl (stereo unspecified)	5.11% (active)
Cn1c(SCC(=O)NCc2cccs2)nnc1C1CC1	0.896% (inactive)
O=C1c2ccccc2C(=O)N1CNc1ccc(Cc2ccncc2)cc1	-0.716% (inactive)
CCC(=O)Nc1cc(C(=O)O)ccc1C	5.86% (active)
Cc1ccc2nc3[nH]c4ccccc4c3nc2c1	-4.57% (inactive)
COC(=O)c1sc(SC)nc1Nc1ccnc(Nc2ccc(N3CCOCC3)cc2OC)c1	0.519% (inactive)
CCC(/C=C1\Sc2ccc(-c3ccccc3)cc2N1CC)=C\c1sc2ccc3ccccc3c2[n+]1CC	-0.19% (inactive)
CC(C(=O)NCCN1CCOCC1)n1c2ccccc2c2cn[nH]c(=O)c21 (stereo unspecified)	6.21% (active)
CSc1nnc2n(/N=C/c3ccc(F)cc3)cnn12	-3.69% (inactive)
CC1=NOC(=O)/C1=C/c1ccc(-c2cc(C)c(C)cc2[N+](=O)[O-])o1	0.0267% (inactive)
Cc1cnc(C(=O)N2CCc3ccc(NC(=O)Cc4ccccc4F)cc3C2)cn1	1.39% (inactive)
CCOC(=O)C(C(=O)c1ccccc1)C1(O)C(=O)c2ccccc2C1=O (stereo unspecified)	6.04% (active)
CCN(CC)CCCNCC(=O)Nc1ncc(C)s1	-1.43% (inactive)
COc1cc2nc(-c3ccc(N4CCOCC4)nc3)nc(Nc3ccc(NC(C)=O)cc3)c2cc1OC	0.834% (inactive)
